From PubChem BioAssay
SKKanGAS inh: S. pyogenes SKKanGAS growth inhibitors in kanamycin, primary screen, streptokinase expression inhibitor project, SKKanGAS strain, BacTiter-Glo luminescence; 6 h; inhibition, % at 7.5 µM; hit rate 1.3% among 300,000; AID 1662, 2009;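 active = mean replicate score, as percent of positive control median, at least 50; inconclusive = mean below 50 but one replicate at or above 50; inactive = mean and every replicate below 50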;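 also: strain carries kanamycin resistance gene driven by streptokinase promoter and grows in 40 µg/ml kanamycin; loss of luminescence reflects streptokinase promoter inhibition or plain growth inhibition; 0% = median of DMSO wells and 100% = positive control at its reference dose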
Rtt109 HAT inh: inhibitors of C. albicans Rtt109/Vps75 HAT, primary screen, biochemical, ThioGlo CoA-SH fluorescence, plate reader | hit rate 0.16% among 330,000 | inhibition, % at 34.9 µM | AID 540336, 2011 | Histone acetyltransferase RTT109 (Candida albicans (strain SC5314 / ATCC MYA-2876)), … | purified Rtt109/Vps75, 4 h;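 active = inhibition of at least 50% in every replicate; inconclusive = best replicate reaches 50% inhibition but some replicates fall short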
Target sequence (Q5AAJ8 whole entry, looked up): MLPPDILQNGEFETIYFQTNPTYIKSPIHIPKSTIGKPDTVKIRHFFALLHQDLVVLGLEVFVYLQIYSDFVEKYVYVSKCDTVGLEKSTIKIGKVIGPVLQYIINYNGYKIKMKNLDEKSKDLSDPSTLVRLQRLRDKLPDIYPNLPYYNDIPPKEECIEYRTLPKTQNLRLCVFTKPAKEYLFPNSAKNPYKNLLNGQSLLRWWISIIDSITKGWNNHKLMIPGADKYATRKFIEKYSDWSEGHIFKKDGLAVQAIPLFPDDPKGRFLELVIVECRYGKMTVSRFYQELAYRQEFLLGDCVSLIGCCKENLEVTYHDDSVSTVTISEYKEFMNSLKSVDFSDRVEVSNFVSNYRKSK
PHOSPHO1 block: PubChem AID 1565; Phosphoethanolamine/phosphocholine phosphatase (Homo sapiens), Q8TCT1; recombinant PHOSPHO1, absorbance phosphatase assay; inhibition, % at 13.3 µM; hit rate 1.1% among 290,000; in the data active = inhibition above about 60%
Target sequence (Q8TCT1 whole entry, looked up): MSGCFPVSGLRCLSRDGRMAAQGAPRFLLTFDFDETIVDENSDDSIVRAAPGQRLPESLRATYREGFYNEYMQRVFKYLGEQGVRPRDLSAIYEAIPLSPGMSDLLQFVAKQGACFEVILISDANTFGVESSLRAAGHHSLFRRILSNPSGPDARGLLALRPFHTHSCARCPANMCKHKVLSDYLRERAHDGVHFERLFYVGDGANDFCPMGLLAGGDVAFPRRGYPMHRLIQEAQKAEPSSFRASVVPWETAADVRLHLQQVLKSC
Platelet DG rel: inhibitors of platelet dense granule secretion, primary screen, cell-based, MLPCN, human platelets. human platelet-rich plasma, SFLLRN dense granule ATP release, luminescence. inhibition, %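 (compounds screened at 7.5 µM in platelet-rich plasma)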. hit rate 0.22% among 300,000;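 active = mean replicate score, as percent of positive control, at or above 50; inconclusive = mean below 50 but at least one replicate at or above 50; inactive = mean and every replicate below 50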
TPT1 inh: Candida albicans TPT1 enzyme inhibitors, primary screen, biochemical, fluorescence polarization; hit rate 0.81% among 300,000; tRNA 2'-phosphotransferase TPT1 (Candida albicans SC5314); AID 1962, 2009; recombinant caTPT1, FP RNA substrate dephosphorylation; inhibition, % at 5 µM;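 active = inhibition above the mean of all tested compounds plus 3 SD, set per screening campaign, cut at about 24% in these data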;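 also: plate controls were DMSO alone for no effect and ferristatin control at 100 nM for full effect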
WT yeast gro inh: growth inhibition of WT strain, primary screen, mitochondrial fusion inhibitor project, WT and mutant strains, chemical genetic; mitochondrial fusion phenotypic screen; inhibition, % at 10 µM; hit rate 2.1% among 190,000; in the data active = inhibition above about 58%; tested in S. cerevisiae
The depositor's hits bear a star; ? = inconclusive; · = not tested or not shown. In the library only some 3.9% were active in any assay of this set; here they are far more common.

SMILES	SKKanGAS inh	Rtt109 HAT inh	PHOSPHO1 block	Platelet DG rel	TPT1 inh	WT yeast gro inh
Cn1c(=O)c(/C=C/c2ccc(F)cc2)nc2ccccc21	-12	-2	30	-18	·	29
Cc1cccc(C(=O)N2CCN(CCNC(=O)C(=O)Nc3ccc(F)cc3)CC2)c1	-2	11	24	10	2	·
O=C(OCC(=O)N1CCCCCC1)c1ccc(F)cc1F	·	2	·	·	·	·
Cc1ccc(CN2CCN(/N=C/c3ccc(Cl)c([N+](=O)[O-])c3)CC2)cc1	2	-10	16	-2	-6	64*
CC(Oc1ccc(Br)cc1)C(=O)Nc1nc(-c2ccccn2)cs1 (stereo not drawn)	87*	-18	33	10	5	·
Cc1cc(C(C)(C)C)oc1C(=O)N(CC(=O)NC1CCCC1)Cc1ccccc1Cl	34	0	29	0	-1	64*
Cc1cc(C(=O)COC(=O)c2nn(C)c(=O)c3ccccc23)c(C)n1C	·	3	·	·	·	·
COc1cccc(CN(C)C(=O)c2cc(S(=O)(=O)N3CCCC3)ccc2C)c1OC	·	-10	·	·	·	·
Cc1ccc(-c2c(C#N)c(N)n3c(nc4ccccc43)c2C#N)cc1	52*	1	42	2	22	-16
O=C(OCC(=O)N1CCCCC1)c1cccs1	·	7	·	·	·	·
CC(C)(C)c1ccc(S(=O)(=O)NCc2ccc(C(=O)N3CCCC3)cc2)cc1	-9	1	7	0	-5	28
CCOC(=O)N1CCN(S(=O)(=O)c2ccc(C(=O)N(CCCN(C)C)c3nc4ccc(Cl)cc4s3)cc2)CC1	6	37	63*	7	1	·
Cc1csc(C(C)NC(=O)c2ccc(OC3CCN(CCc4ccccc4)CC3)cc2)n1 (stereo not drawn)	-2	?	40	-7	-3	·
CN(C(=O)COC(=O)CNC(=O)c1cccs1)c1c(N)n(Cc2ccccc2)c(=O)[nH]c1=O	·	1	·	·	·	·
Cc1ccc(O)c(NC(=S)NC(=O)c2ccc(-c3ccc(Cl)cc3)o2)c1	96*	-2	·	-8	-5	·
Cc1cc(C)nc(NS(=O)(=O)c2ccc(NC(=O)CSc3ncn[nH]3)cc2)n1	-1	-25	62*	-4	0	25
Cc1cc(C)n2cc(CSc3nnc(N)s3)nc2n1	-5	2	71*	-11	-3	-1
COC(=O)c1c(NC(=O)CN2CCC3(O)CCCCC3C2c2ccc(F)cc2)sc(C)c1C (stereo not drawn)	15	-2	12	7	1	59*
COc1ccc(NC(=O)CN(C)C(=O)COc2ccccc2Cc2ccccc2)cc1	·	-3	·	·	·	·
COc1ccc(N/C=C/C(=O)c2ccc(Oc3ncccn3)cc2)cc1	1	6	-1	-2	4	70*
CS(=O)(=O)c1ccc(NC(=O)c2cc3c(cc2Cl)N2CCCCCC2=NS3(=O)=O)cc1	·	-6	·	·	·	·
COc1ccc(CCNC(=O)COC(=O)c2cncc(Br)c2)cc1OC	·	-7	·	·	·	·
O=C(Nc1cccc(O)c1)c1ccc(C(F)(F)F)cc1	5	5	36	8	-4	18
CSc1nc(Cl)c(Br)c(Nc2c[nH]c(=O)[nH]c2=O)n1	·	-12	·	·	·	·
COc1cccc(-n2nnnc2SCC(=O)Nc2ccccc2OC)c1	6	5	·	·	2	·
SMILES	SKKanGAS inh	Rtt109 HAT inh	PHOSPHO1 block	Platelet DG rel	TPT1 inh	WT yeast gro inh
CC(Oc1ccc(Cl)cc1)C(=O)NNC(=S)NC(=O)c1ccco1 (stereo not drawn)	92*	-2	31	-21	-3	85
COc1cc(/C=N/NC(=O)c2ccncc2)ccc1OC(=O)c1cccc(F)c1	-10	-7	35	-12	-2	·
CCc1c(C)nc(Nc2nc(C)c3cc(OC)ccc3n2)[nH]c1=O	-2	·	16	5	-2	49
O=C(Oc1ccc(F)c(F)c1)c1ccc2c(=O)n3c(nc2c1)CCC3	4	-10	·	0	-3	·
C/C(=N\NC(=O)C1(C)CC1(Br)Br)c1cccc(NC(=O)c2ccc(C)o2)c1 (stereo not drawn)	6	13	22	-6	-2	·
c1ccc(-c2nn3c(Cn4nnc5ccccc54)nnc3s2)cc1	-11	37	69*	-6	0	7
N=c1sccn1CC(=O)Nc1cc(Cl)ccc1Oc1ccccc1	7	-1	69*	·	1	-8
Cn1cc(C(=O)c2ccc(Cl)cc2Cl)cc1C(=O)O	2	-5	-5	1	3	92*
CN1CCN(C(c2ccc(Cl)cc2)c2cc(Cl)c3cccnc3c2O)CC1 (stereo not drawn)	101*	27	-101	0	0	·
O=C(N/N=C/c1ccccn1)c1ccc(Cl)c(Cl)c1	53*	9	19	-31	-2	·
CCCCCCCCCCCCCCCC[n+]1cccc2ccccc21	·	-2	6	·	-2	98
NNC(=O)c1c(O)c2cccc3c2n(c1=O)CCC3	17	0	24	6	6	·
Oc1cccc(C(O)CNCc2ccc(OCc3ccc(Cl)cc3Cl)cc2)c1 (stereo not drawn)	5	8	29	0	-1	88*
CCC(C)c1ccc(NC(=O)C2=CC=CN3CCS(=O)(=O)N=C23)cc1 (stereo not drawn)	·	12	·	·	·	·
CC1(C)OC(=O)N(CCc2ccccc2)C1(C)O (stereo not drawn)	2	2	19	8	-1	7
CSc1ncccc1C(=O)Nc1cccc(S(=O)(=O)N2CCCCCC2)c1	·	-8	·	·	·	·
NS(=O)(=O)c1ccc(CCNC(=O)CN2CCN(Cc3cccc4ccccc34)CC2)cc1	-9	12	32	-5	-3	·
O=C(Nc1ccc(F)cc1)Nc1cc(OCC(F)(F)F)cc(OCC(F)(F)F)c1	78*	-6	-5	-4	-6	20
COc1cccc(NC(=O)CNC(=O)c2ccc(C)o2)c1	-1	-4	35	-1	1	·
O=C(O)C1CCCCN1C(=O)c1ccc(S(=O)(=O)N2CCCC2)cc1 (stereo not drawn)	·	-8	·	·	·	·
CC(C)Nc1nc(NC(C)C)nc(N(C)N)n1	56*	9	-3	-5	2	26
CCC1=NN2C(=N)/C(=C/c3c(C)nn(-c4ccccc4)c3Cl)C(=O)N=C2S1	1	5	-11	32	2	-9
CCOc1ccc(NC(=O)CN(C)C(=O)c2cc(S(=O)(=O)N3CCCCC3)ccc2C)cc1OCC	-13	-2	·	-2	-3	·
Cc1ccc(C2CC(=O)N3CN(c4ccc(Br)cc4)CSC3=C2C#N)o1 (stereo not drawn)	20	-1	93*	3	18	21
O=C(C=Cc1ccccc1)CC(c1ccccc1)N1CCOCC1 (stereo not drawn)	·	1	·	·	·	·
Cc1cccc(OCc2n[nH]c(=S)o2)c1	12	5	98*	3	3	3
COC(=O)Nc1sc2c(c1C(N)=O)CCCCCC2	0	4	69*	-8	1	-6
